The values below come from PubChem BioAssay AID1259421 (Broad Institute, 2018).

Values joined by “and” are separate entries in the source; they are usually repeats but may differ in a detail not shown here. Identical values can stand only once. The campaign covered roughly 6,400 compounds. About 610 (9.5%) were called active. No stated cut-off is given here; in the data, active means activity change below about -70%; inconclusive means no clear call, values can overlap the other calls; inactive means above that. The entries come from a sample that favours actives as a whole. Some compounds were tested as several samples or in several runs, with calls that do not always agree.

The assay in a line: Toxoplasma gondii ME49Luc growth in HeLa cells, luciferase, no IFN-y, primary screen (AID 1259421). Conditions: T. gondii ME49Luc in HeLa, 72 h, stronger effect = lower value, concentration not given here.
Take `Cc1ccc2ccc3ccc(C)nc3c2n1`: the activity change, negative = inhibition is -94.5% (active).
As to `NCC(=O)N1C[C@H](NC(=O)c2ccccc2)C[C@H]1C(=O)O`, the activity change, negative = inhibition is 17.6% (inactive).
The result for `CCCCCC(=O)O[C@]1(C(C)=O)CCC2C3CCC4=CC(=O)CC[C@]4(C)C3CC[C@@]21C` (stereo partly drawn) reads -76.9% (active); that for `C=C(C)[C@@H]1CC[C@]2(CO)CC[C@]3(C)[C@H](CC[C@@H]4[C@@]5(C)CC[C@H](O)C(C)(C)[C@@H]5CC[C@]43C)[C@@H]12`, 19.1% (inactive); that for `CC(=O)OCC(=O)[C@@]1(O)CCC2C3CCC4=CC(=O)C=CC4(C)C3[C@@H](O)C[C@@]21C` (stereo partly drawn), 1.73% (inactive).
The result for `C#C[C@]1(OC(C)=O)CCC2C3CCC4=C/C(=N/O)CCC4C3CC[C@@]21CC` (stereo partly drawn) reads -84.7% (active); that for `CC(=O)OCC(=O)[C@H]1CCC2C3CCC4=CC(=O)CC[C@]4(C)C3CC[C@@]21C` (stereo partly drawn), 0.487% (inactive).
`CN(C)CC/C=C1/c2ccccc2Sc2ccc(Cl)cc21`: the activity change, negative = inhibition is -62.1% (inactive) and 35.6% (inactive).
The result for `CS(=O)(=O)c1ccc(-c2nc(-c3ccc(F)cc3)c(-c3ccncc3)[nH]2)cc1` reads -5.72% (inactive); that for `CCC(C)[C@H]1O[C@]2(CC[C@@H]1C)C[C@@H]1C[C@@H](C/C=C(\C)[C@@H](OC3C[C@H](OC)C(O[C@H]4C[C@H](OC)[C@@H](O)[C@H](C)O4)[C@H](C)O3)[C@@H](C)/C=C/C=C3\CO[C@@H]4[C@H](O)C(C)=C[C@@H](C(=O)O1)[C@]34O)O2` (stereo partly drawn), -67.1% (inactive).
On to `O=C(O)CCCN1C(=O)c2cccc3cccc(c23)C1=O`, for which the activity change, negative = inhibition was -5.26% (inactive).
As to `O=c1cc(-c2ccc(O)cc2)oc2ccc(O)cc12`, the activity change, negative = inhibition was -46.2% (inactive).
Consider `CCN1CCCC(OC(=O)C(c2ccccc2)c2ccccc2)C1` (stereo not drawn), for which the activity change, negative = inhibition was 9.52% (inactive) and 11.2% (inactive).
The result for `c1ccc(CNc2ncnc3nc[nH]c23)cc1` reads 9.71% (inactive) and 7.45% (inactive); that for `CCN(CC)CCNC(=O)c1ccc(NC(C)=O)cc1`, 6.42% (inactive) and 2.78% (inactive).
The result for `Cc1c(O)c(=O)n(-c2ccccc2)n1C` reads -80.6% (active) and 1.34% (inactive); that for `CC(=O)O/N=C1/C(=O)N(Cc2cc(Cl)ccc2Cl)c2ccc(Cl)cc21`, -78.1% (active); that for `COCCn1c2c([n+](Cc3cnccn3)c1C)C(=O)c1ccccc1C2=O`, -83.1% (active) and -81.3% (active).
Under `CC(C)n1nnc2cc(C(=O)O)ccc21` stands 9.2% (inactive) and 12.9% (inactive).
Take `CC(=O)Nc1ccc(C(=O)Nc2ccccc2N)cc1`: the activity change, negative = inhibition is 31.2% (inactive) and 45.5% (inactive).
As to `CCc1cnn2c(NCc3ccc[n+]([O-])c3)cc(N3CCCC[C@H]3CCO)nc12`, the activity change, negative = inhibition was -74.2% (active).
The result for `CN(C)C(=O)NC1CCC(CCN2CCN(c3cccc(Cl)c3Cl)CC2)CC1` (stereo not drawn) reads 3.31% (inactive); that for `COc1c2ccoc2cc2oc(C)cc(=O)c12`, 0.747% (inactive).
Under `C[C@]12CCC3c4ccc(OC(=O)c5ccccc5)cc4CCC3C1CC[C@@H]2O` (stereo partly drawn) stands -85.4% (active).
As for `CSCC[C@H](NC(=O)[C@@H](N)Cc1c[nH]c2ccccc12)C(=O)N[C@@H](CC(=O)O)C(=O)N[C@@H](Cc1ccccc1)C(N)=O`, the activity change, negative = inhibition is 17% (inactive).
Under `Nc1ccc(-c2ccc3ncc4ccc(=O)n(-c5cccc(C(F)(F)F)c5)c4c3c2)cn1` stands -76.7% (active); under `CC(C)OC(=O)[C@H](C)N[P@@](=O)(OC[C@H]1O[C@@H](n2ccc(=O)[nH]c2=O)[C@](C)(F)[C@@H]1O)Oc1ccccc1`, 5.02% (inactive) and 18.5% (inactive).
The result for `N#CC(Cc1ccc(O)cc1)c1ccc(O)cc1` (stereo not drawn) reads 6.16% (inactive) and 5.25% (inactive); that for `CC1=C(/C=C/C(=C/C=C/C(C)=C/C(=O)O)c2ccc(C)cc2)C(C)(C)CCC1`, 20.2% (inactive).
Under `O=C(O)CCc1cc(C(=O)c2ccc(OC3CCCC3)cc2O)ccc1OCc1ccc2c(=O)[nH]oc2c1` stands 6.19% (inactive).
Consider `c1ncc(CCCC2CCNCC2)[nH]1`, for which the activity change, negative = inhibition was 2.3% (inactive).
Under `COc1cc(NS(C)(=O)=O)ccc1Nc1c2ccccc2nc2ccccc12` stands -35.3% (inactive) and -53.5% (inactive).
Take `Nc1ccc(-c2cccc3c(=O)cc(N4CCOCC4)oc23)cc1`: the activity change, negative = inhibition was 3.1% (inactive) and -4.84% (inactive).
The result for `COc1cc2nc(N3CCN(C(=O)c4ccco4)CC3)nc(N)c2cc1OC` reads 0.803% (inactive) and 4.94% (inactive).
As for `COC(=O)c1ccccc1NC(=O)c1ccc(F)cc1`, the activity change, negative = inhibition was 31.7% (inactive) and 41.2% (inactive).
Take `CC(C)CN(C[C@@H](OP(=O)(O)O)[C@H](Cc1ccccc1)NC(=O)O[C@H]1CCOC1)S(=O)(=O)c1ccc(N)cc1`: the activity change, negative = inhibition is -5.19% (inactive).
As to `CCCC(=O)Nc1ncnc2c1ncn2C1OC2COP(=O)(O)OC2C1OC(=O)CCC` (stereo not drawn), the activity change, negative = inhibition is 6.24% (inactive).
As for `CC(=O)N[C@H](Cc1c[nH]c2ccccc12)C(=O)OCc1cc(C(F)(F)F)cc(C(F)(F)F)c1`, the activity change, negative = inhibition was 6.34% (inactive).
The result for `CCC(C(N)=O)c1ccccc1` (stereo not drawn) reads -4.72% (inactive); that for `Cc1cc(-c2cc(O)ccc2Cl)cc2nnc(Nc3ccc(OCCN4CCCC4)cc3)nc12`, -89.7% (active); that for `O=C(CCCc1ccc(-c2ccccc2F)cc1)Nc1ccc(O)cc1`, -67.6% (inactive) and -60.5% (inactive).
On to `CC[C@@H]1Cn2c(c3nc(-c4ccccc4)nc-3n(C)c2=O)N1`, for which the activity change, negative = inhibition is 8.44% (inactive) and 12.6% (inactive).
Take `CC(C)=CCC[C@](C)(O)[C@H]1CC[C@]2(C)[C@@H]1[C@H](O)C[C@@H]1[C@@]3(C)CC[C@H](O)C(C)(C)[C@@H]3CC[C@]12C`: the activity change, negative = inhibition is 27.9% (inactive).
The result for `O=S(=O)(NCCNC/C=C/c1ccc(Br)cc1)c1cccc2cnccc12` reads 4.5% (inactive) and -8.12% (inactive).
Turning to `C[C@H](O[C@H]1OCCN(Cc2n[nH]c(=O)[nH]2)[C@H]1c1ccc(F)cc1)c1cc(C(F)(F)F)cc(C(F)(F)F)c1`, the activity change, negative = inhibition is 3.24% (inactive).
The result for `O=C(O)CCC1CCC(c2cc(F)ccc2F)(S(=O)(=O)c2ccc(Cl)cc2)CC1` (stereo not drawn) reads 7.06% (inactive); that for `CCCCS(=N)(=O)CC[C@H](N)C(=O)O` (stereo partly drawn), 0.306% (inactive); that for `CC(C)C(N)=O`, 7.84% (inactive).
Under `COc1ccccc1N1CCN(CC(C(=O)NC(C)(C)C)c2ccccc2)CC1` (stereo not drawn) stands 6.24% (inactive); under `CN1CCN(c2nc(C3=C(c4c[nH]c5ccccc45)C(=O)NC3=O)c3ccccc3n2)CC1`, -9.55% (inactive).
As to `COc1c(N2C[C@@H]3CCCN[C@@H]3C2)c(F)cc2c(=O)c(C(=O)O)cn(C3CC3)c12`, the activity change, negative = inhibition is -7.38% (inactive).
The result for `COc1ccc(-c2cc(=O)c3c(O)cc(OC)c(OC)c3o2)c(OC)c1` reads 12.5% (inactive).
With `O=C(CN1CCNCC1)NC1CCCCC1`, the activity change, negative = inhibition was -5.36% (inactive).
Take `CO[C@H]1C[C@H]2CC[C@@H](C)[C@@](O)(O2)C(=O)C(=O)N2CCCC[C@H]2C(=O)O[C@H]([C@H](C)C[C@@H]2CC[C@H](OC(=O)C(C)(CO)CO)[C@H](OC)C2)CC(=O)[C@H](C)/C=C(\C)[C@@H](O)[C@@H](OC)C(=O)[C@H](C)C[C@H](C)/C=C/C=C/C=C/1C`: the activity change, negative = inhibition is 9.08% (inactive).
In the case of `CC12C(=O)OC(=O)C1(C)C1CCC2O1` (stereo not drawn), the activity change, negative = inhibition was -87.3% (active).
`COc1ccc2c(Oc3ccc(NC(=O)c4c(C)n(CC(C)(C)O)n(-c5ccccc5)c4=O)nc3)ccnc2c1`: the activity change, negative = inhibition is -67.1% (inactive) and -82.5% (active).
Turning to `COc1ccc(-c2cc(=O)c3c(OC)c(OC)c(OC)cc3o2)cc1OC`, the activity change, negative = inhibition was -3.44% (inactive).
The result for `CC(C)[C@H]1c2ccc(F)cc2CC[C@@]1(CCN(C)CCCc1nc2ccccc2[nH]1)OC(=O)C1CC1` reads -84% (active) and -73.8% (active).
Regarding `COC(=O)[C@]12CCC(C)(C)C[C@@H]1[C@@H]1C(=O)C=C3[C@]4(C)C=C(C#N)C(=O)C(C)(C)[C@@H]4CC[C@@]3(C)[C@]1(C)CC2`, the activity change, negative = inhibition was -87.4% (active).
With `Nc1nc2c(cnn2CCc2ccccc2)c2nc(-c3ccco3)nn12`, the activity change, negative = inhibition was 16.9% (inactive) and 59.6% (inactive).
Regarding `COc1cccc([C@H](O)C2CCN(CCc3ccc(F)cc3)CC2)c1OC`, the activity change, negative = inhibition is 11% (inactive).
For `COc1cnc(-n2cnc(C)n2)c2[nH]cc(C(=O)C(=O)N3CCN(C(=O)c4ccccc4)CC3)c12`, the activity change, negative = inhibition was 22.1% (inactive).
Under `Cc1cc(OCCCS(C)(=O)=O)cc(C)c1-c1cccc(COc2ccc3c(c2)OC[C@H]3CC(=O)O)c1` stands 15.8% (inactive).
As for `CCCCOc1ccc(C(=O)CCN2CCCCC2)cc1`, the activity change, negative = inhibition was 1.11% (inactive).
The result for `Cc1cc(Nc2nc(N[C@@H](C)c3ncc(F)cn3)ncc2Cl)n[nH]1` reads 2.85% (inactive); that for `Nc1ccccc1NC(=O)c1ccc(CNC(=O)OCc2cccnc2)cc1`, -0.731% (inactive) and 6.65% (inactive).
Regarding `Cc1nc2c(c(=O)[nH]1)CSCC2`, the activity change, negative = inhibition was -9.85% (inactive).
Under `Cc1nnc(SCC2=C(C(=O)O)N3C(=O)[C@@H](N)[C@H]3SC2)s1` stands 2.53% (inactive); under `CN1C[C@H]2C[C@@H]1CN2c1cc2c(cc1F)c(=O)c(C(=O)O)cn2C1CC1`, 7.36% (inactive); under `C=CCN1CCN(c2nc3ccccc3nc2C#N)CC1`, -7.28% (inactive) and 5.54% (inactive).
Under `N#Cc1ncccn1` stands 3.94% (inactive); under `CC[C@]1(O)CC2CN(CCc3c([nH]c4ccccc34)[C@@](C(=O)OC)(c3cc4c(cc3OC)N(C)[C@H]3[C@@](O)(C(=O)OC)[C@H](OC(C)=O)[C@]5(CC)C=CCN6CC[C@]43[C@@H]65)C2)C1` (stereo partly drawn), -90.8% (active); under `COC(=O)c1cc(S(C)(=O)=O)ccc1OC`, 9.8% (inactive).
Consider `CCCC(=O)O`, for which the activity change, negative = inhibition is 16.3% (inactive) and 10.7% (inactive).
For `Cc1ccc(/C=N/NC(=O)c2ccccc2Oc2ccccc2)o1`, the activity change, negative = inhibition is 8.19% (inactive).
The result for `CCOC(=O)c1c(C)n(C)c2ccc(O)cc12` reads -6.15% (inactive) and 12.7% (inactive); that for `COc1cccc(/C=N/N=C/c2cccc(OC)c2)c1`, 6.04% (inactive).
The result for `Cc1nnsc1C(=O)Nc1ccc(-n2nc(C(F)(F)F)cc2C(F)(F)F)cc1` reads -80% (active); that for `CCOC(=O)[C@H](CCc1ccccc1)N[C@H]1CCCN2CCC[C@H](C(=O)O)N2C1=O`, -4.74% (inactive); that for `Nc1c2c(nc3ccccc13)CCCC2O` (stereo not drawn), 8.95% (inactive).
The result for `CNC(=O)[C@H](Cc1ccccc1)NC(=O)[C@H](CC(C)C)[C@H](CSc1cccs1)C(=O)NO` reads -1.31% (inactive) and 10.6% (inactive).
Consider `C[C@H]1OC(O)[C@H](O)[C@H](O)[C@H]1O` (stereo partly drawn), for which the activity change, negative = inhibition was -0.633% (inactive).
With `CCCCCN(CCCOC)C(=O)[C@@H](CCC(=O)O)NC(=O)c1ccc(Cl)c(Cl)c1`, the activity change, negative = inhibition is 5.05% (inactive).
Under `C[C@]12CCC3c4ccc(O)cc4CCC3C1C[C@@H](O)[C@@H]2O` (stereo partly drawn) stands -4.22% (inactive); under `CC(=O)OCC(=O)[C@@]1(O)CCC2C3CCC4=CC(=O)C=C[C@]4(C)[C@@]3(Cl)[C@@H](Cl)C[C@@]21C` (stereo partly drawn), -0.235% (inactive).
On to `C[C@]12CC[C@H]3[C@@H](CCC4=CC(=O)CC[C@@]43C)[C@@H]1CC[C@@H]2C(=O)CO`, for which the activity change, negative = inhibition is -83.1% (active).
Under `CCCC[C@H](NC(=O)[C@@H]1[C@@H]2[C@H](CN1C(=O)[C@@H](NC(=O)NC1(CS(=O)(=O)C(C)(C)C)CCCCC1)C(C)(C)C)C2(C)C)C(=O)C(=O)NC1CC1` stands 23.2% (inactive).
Under `C[C@H]1CC2C3CCC4=CC(=O)C=C[C@]4(C)[C@@]3(F)[C@@H](O)C[C@]2(C)[C@@]1(O)C(=O)COP(=O)(O)O` (stereo partly drawn) stands -6.5% (inactive).
